Source: PubChem BioAssay AID504467 (National Center for Advancing Translational Sciences (NCATS), 2011)
Out of some 330,000 compounds screened, about 7,700 (2.3%) were called active. Where a call stands in place of a potency, no number is given. About 26% were inconclusive and are not listed. Calls come from the whole dose curve; as a rule, active = well fitted inhibition curve with a large enough effect; inconclusive = small, poorly fitted or top-dose-only effect, or effect the other way; inactive = flat fitted curve, though single readings scatter. The full list was thinned out, with actives kept by preference.

Assay: qHTS screen for small molecules that inhibit ELG1-dependent DNA repair in human embryonic kidney (HEK293T) cells expressing luciferase-tagged ELG1; note: nearly all actives have a fitted effect of over 55% in size
Conditions: HEK293T ELG1-luciferase reporter, luminescence, 16 h, DNA damage induced by 5-fluorouridine; series mostly up to 46.1 µM
Outline: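 Reporter activity after DNA damage by 5-fluorouridine is monitored. Compound-treated cells incubate 16 hr at 37 °C, then ONE-Glo is added for 30 min before luminescence reading.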
Potency is the fitted concentration of half-maximal effect.

Structure (SMILES) | Potency
COc1ccc(C)cc1N(C(=O)Cn1nnc(-c2ccc(C)o2)n1)C(C(=O)NC1CCCC1)c1ccncc1 (stereo not given) | inactive
CN(C)/N=C/c1cn(-c2ccccc2)nc1-c1cccnc1 | inactive
CC1CN(S(=O)(=O)c2ccc(C(=O)NN3CCN(C)CC3)cc2)CC(C)O1 (stereo not given) | inactive
Cn1cccc1C(=O)OCC(=O)NCCc1ccccc1 | inactive
O=C(NC(Cc1c[nH]c2ccccc12)C(=O)N/N=C/c1ccc(Br)cc1)c1cccs1 (stereo not given) | 23.1 µM (active)
Cc1ccc(C(=O)OCC(=O)Nc2ccc(Cl)cn2)cc1S(=O)(=O)N1CCOCC1 | inactive
O=C1CC2(CC(c3ccc(Cl)cc3)=NO2)C(=O)N1c1ccccc1 (stereo not given) | inactive
CCN(CC(=O)Nc1ccc(C)c(S(=O)(=O)N(C)C)c1)Cc1ccccc1 | inactive
Brc1ccc2ncnc(NCc3cccnc3)c2c1 | 8.2 µM (active)
Cc1ccc(C)c(-c2nnc(NC(=O)CS(=O)(=O)c3ccccc3)o2)c1 | inactive
CN(CC(=O)Nc1ccc(F)cc1)CC(=O)Nc1ccc(Cl)c(S(=O)(=O)N2CCOCC2)c1 | 18.3 µM (active)
CC(=O)N1c2ccc(S(=O)(=O)N3CCCC(C(=O)Nc4ccc(C)cc4C)C3)cc2CC1C (stereo not given) | inactive
O=C(CSc1nnc(-c2cccs2)n1-c1ccccc1)NCc1ccco1 | inactive
CCOc1ccc(NC(=O)CCC(=O)N/N=C/c2ccc([N+](=O)[O-])s2)cc1 | inactive
Cc1cc2oc(=O)cc(CN3CCN(S(=O)(=O)c4cccs4)CC3)c2cc1C(C)C | 2.31 µM (active)
COc1ccc(C(=O)NC2CC(C)(C)Cc3c2cnn3-c2ccccc2C)o1 (stereo not given) | inactive
O=C(Nc1ccc(Cl)cc1)OCc1cc(-c2ccccc2)on1 | inactive
COc1ccc(C(=O)c2c3ccc([N+](=O)[O-])cc3[n+]([O-])n2CCCN)cc1 | inactive
CCS(=O)(=O)NCCc1ccc(OC)c(OC)c1 | inactive
CCOCCCN(C)C1CCN(C(=O)c2oc3ccccc3c2NC(=O)COc2cccc(C)c2)CC1 | inactive
CCCn1c(C(C)Nc2nc(-c3ccc(C)cc3)cs2)nc2cc(Cl)c(N3CCCCC3)cc21 (stereo not given) | inactive
COc1cc(/C=C/C(=O)OCC(=O)c2ccccc2)cc(OC)c1OC | inactive
COc1ccccc1NC(=O)C1=C(C)Nc2nc3ccccc3n2C1c1cccs1 (stereo not given) | 9.2 µM (active)
COc1ccc(-c2cc(C(=O)N(C)Cc3ccccc3)c3ccccc3n2)cc1 | 23.1 µM (active)

Structure (SMILES) | Potency
CC(C)n1cnc2c(NCc3ccccc3)cc(OCC3CCN(C)CC3)cc21 | inactive
O=C(CSc1nnc(COc2ccc(Cl)cc2)n1Cc1ccco1)N1CCNC1=O | inactive
CCCCn1nc(C(=O)OCC(=O)Nc2sccc2C(N)=O)c2ccccc2c1=O | inactive
CCOC(=O)CCCCCC(=O)Nc1ccc2c(c1)CC(=O)N([C@@H](C)CO)C[C@H](C)[C@@H](CN(C)Cc1ccccc1)O2 | inactive
Cc1nn(Cc2ccc(Cl)c(Cl)c2)c(C)c1NC(=O)c1cc(C2CC2)on1 | 16.4 µM (active)
COc1ccc(C2=Nn3c(nnc3-c3ccccc3OC)SC2)cc1OC1CCCC1 | 20.6 µM (active)
COC(=O)c1c(NC(=O)CCCC(=O)O)sc2c1CCCCC2 | inactive
COc1cccc(CNC(=O)COc2cc(O)c3c(c2)OC(C)(C)CC3=O)c1 | inactive
O=C(COC(=O)c1cccc(Cl)c1)NC(=O)NCc1ccccc1 | inactive
COc1cc2ccccc2cc1C(=O)Nc1ccc(N2CCOCC2)cc1 | inactive
CC(=O)NCC(=O)N1CCCC(C(=O)c2ccc3c4c(cccc24)CC3)C1 (stereo not given) | inactive
CC(=O)c1ccc(N2CCN(C(=O)CCc3ccccc3)CC2)cc1 | inactive
Cc1ccccc1CN1CCC(C(=O)Nc2ccc(Oc3cccnc3)cc2)CC1 | inactive
Cc1cccc(OCC(O)CN2CCN(S(=O)(=O)c3ccc(C)cc3C)CC2)c1 (stereo not given) | 11.6 µM (active)
CCC(C(=O)NCc1cccnc1)n1nc(C)c2sc3ccccc3c2c1=O (stereo not given) | inactive
CCS(=O)(=O)c1ccc2oc(SCC(=O)N3c4ccccc4CC3C)nc2c1 (stereo not given) | 23.1 µM (active)
COc1ccccc1C(=O)NCCn1cc(SCC(=O)NCc2ccco2)c2ccccc21 | 25.9 µM (active)
CCCc1nc(SCC(=O)N2CCCC2)c2c(=O)n(C)c(=O)n(C)c2n1 | inactive
COc1ccc2oc(C)c(NC(C)=O)c2c1 | inactive
CCCN(C(=O)c1nc2nccc(C)n2n1)c1c(N)n(Cc2ccccc2)c(=O)[nH]c1=O | inactive
O=C(c1ccccc1)c1ccc(OCC(O)CN2CCCC2)cc1 (stereo not given) | inactive
CC(=O)N1c2ccc(S(=O)(=O)N3CCC(C(=O)NC4CCCC(C)C4C)CC3)cc2CC1C (stereo not given) | inactive
CC1(C(=O)N/N=C/c2cc3c(cc2Br)OCO3)CC1(Br)Br (stereo not given) | inactive
O=C(NCc1ccccc1)c1ccc(S(=O)(=O)Nc2cccc(C(F)(F)F)c2)cc1 | 13 µM (active)

Structure (SMILES) | Potency
COc1cccc(CNC(=O)C(=O)NCCC2CCCCN2S(=O)(=O)c2ccc(C)cc2)c1 (stereo not given) | inactive
COc1ccc(NC(=O)CC2SC(N3CCCCC3)=NC2=O)cc1OC (stereo not given) | inactive
CCCC(=O)N1CCN(c2nnc(-c3ccc(C)cc3)c3ccccc23)CC1 | inactive
COc1cccc(N(CC(=O)NC2CCCC2)C(=O)Cn2nnc(-c3ccc(C)o3)n2)c1 | inactive
O=C(O)c1cnn2c(C(F)(F)F)cc(-c3ccccc3)nc12 | inactive
O=C(CN1C(=O)NC2(CCCC2)C1=O)Nc1cc(C(F)(F)F)ccc1N1CCOCC1 | inactive
CCn1cc(C(=O)NCC2CCCO2)c(=O)c2cc(S(=O)(=O)N3CCCCC3)ccc21 (stereo not given) | inactive
O=C(CN(c1ccc2c(c1)OCCO2)S(=O)(=O)c1ccccc1)Nc1ccc2c(c1)OCO2 | 9.2 µM (active)
c1ccc(-n2nnnc2NC2CCCCCC2)cc1 | inactive
Cc1cc(N/N=C/c2ccccc2F)c2ccccc2n1 | inactive
Cn1nnnc1SCC(=O)Nc1cccc(S(=O)(=O)N2CCCCC2)c1 | inactive
COc1ccc(-c2cc(C(F)(F)F)nc(S(C)(=O)=O)n2)cc1OC | 20.6 µM (active)
Cc1ccc(C(=O)OCC(=O)N2CCCCCC2)cc1S(=O)(=O)N1CCOCC1 | inactive
CCN(Cc1ccccc1)C(=O)Cc1ccc(OC)c(S(=O)(=O)N2CCOCC2)c1 | inactive
Oc1ccc(/C=N/Nc2nc(-c3ccccc3F)nc3ccccc23)c(O)c1 | 14.6 µM (active)
CCOc1ccc(CCNC(=O)CN2C(=O)NC3(CCc4ccccc43)C2=O)cc1OCC (stereo not given) | inactive
CN(C)CCCNC(=O)c1ccc2[nH]c3ccccc3c2c1 | inactive
O=C(c1cccs1)n1nc(NCc2ccccc2)nc1NCc1ccccc1 | 25.9 µM (active)
Cc1ccc(OCC(=O)Nc2ccccc2C(=O)NC2CC2)cc1 | inactive
CC(C)N(C(=O)CN1CCN(S(=O)(=O)c2ccc(Br)s2)CC1)C(C)C | inactive
COc1ccc(OCCC(=O)c2ccc(OC)cc2)cc1 | inactive
COc1ccc(C(=O)NC2CCN(C(=S)NCCc3ccccc3)CC2)cc1 | inactive
